Values joined by “and” are separate entries in the source; they are usually repeats but may differ in a detail not shown here. Equal entries are not always repeated. Hit rate of the full screen: of about 5,500 compounds, about 2,000 (36%) were called active. Roughly 18% stayed inconclusive and do not appear here. No stated cut-off is given here; in the data, active means normalized growth mostly below about 0.91 (no sharp cut-off); inconclusive means no clear call, values can overlap the other calls; inactive means mostly above about 0.92. Some of the results follow.
Assay: chemical genetic growth profiling, strain panel (AID 1159580);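 further: tested at 20 µM; growth read once vehicle control cultures reached saturation at 30 °C; 1 = growth at the plate median or of vehicle wells; lower values mean less growth of the strain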
Details: S. cerevisiae deletion strains, growth OD

Measured: normalized growth

CC(=O)O[C@H]1CC[C@@]2(C)C(CC[C@]3(C)C2CC=C2C4CC(C)(C)CC[C@]4(C)CC[C@]23C)C1(C)C (stereo partly drawn)
inactive: locus YAL013W, strain DEP1, hits give low values 1.02 | locus YAL021C, strain ccr4, hits give low values 0.919 | locus YAL026C, strain drs2, hits give low values 1.01 | locus YAL030W, strain snc1, hits give low values 0.979 | locus YBL061C, strain skt5, hits give low values 0.996 | locus YBR009C, strain hhf1, hits give low values 0.973 | locus YBR021W, strain FUR4, hits give low values 1.01 | locus YBR023C, strain chs3, hits give low values 0.982 | locus YBR171W, strain sec66, hits give low values 0.99 | locus YBR229C, strain ROT2, hits give low values 1 | locus YBR231C, strain swc5, hits give low values 1.01 | locus YBR279W, strain paf1, hits give low values 0.999 | locus YCL011C, strain gbp2, hits give low values 0.962 | locus YCL016C, strain dcc1, hits give low values 0.964 | locus YCL029C, strain bik1, hits give low values 1 | locus YCL061C, strain MRC1, hits give low values 0.99 | locus YCL069W, strain vba3, hits give low values 0.978 | locus YCR088W, strain abp1, hits give low values 0.991 | locus YDL005C, strain med2, hits give low values 0.988 | locus YDL035C, strain GPR1, hits give low values 1.03 | locus YDL040C, strain nat1, hits give low values 0.989 | locus YDL074C, strain BRE1, hits give low values 1.06 | locus YDL101C, strain DUN1, hits give low values 1.02 | locus YDL185W, strain tfp1, hits give low values 1.02 | locus YDL192W, strain arf1, hits give low values 1 | locus YDR001C, strain nth1, hits give low values 0.968 | locus YDR069C, strain doa4, hits give low values 0.971 | locus YDR101C, strain arx1, hits give low values 0.997 | locus YDR137W, strain rgp1, hits give low values 0.973 | locus YDR150W, strain NUM1, hits give low values 1.01 | locus YDR159W, strain sac3, hits give low values 0.998 | locus YDR162C, strain NBP2, hits give low values 1.03 | locus YDR195W, strain ref2 0.953 | locus YDR297W, strain sur2, hits give low values 1 | locus YDR318W, strain mcm21, hits give low values 1.01 | locus YDR334W, strain swr1, hits give low values 0.98 | locus YDR335W, strain msn5, hits give low values 0.989 | locus YDR388W, hits give low values 1.02 | locus YDR392W, strain spt3, hits give low values 0.889 | locus YDR502C, strain sam2, hits give low values 1.02 | locus YEL003W, strain gim4, hits give low values 1.02 | locus YEL037C, strain rad23, hits give low values 0.978 | locus YEL061C, strain CIN8 (second series), hits give low values 0.978 | locus YER015W, strain faa2, hits give low values 0.981 | locus YER016W, strain bim1, hits give low values 0.992 | locus YER110C, hits give low values 1.01 | locus YER111C, strain swi4, hits give low values 0.99 | locus YER155C, strain BEM2 (second series), hits give low values 1.02 | locus YER155C, strain BEM2, hits give low values 1.01 | locus YER167W, strain BCK2, hits give low values 1 | locus YFR010W, strain ubp6, hits give low values 0.992 | locus YGL078C, strain dbp3, hits give low values 1.06 | locus YGL086W, strain mad1, hits give low values 1.01 | locus YGL167C, strain pmr1, hits give low values 0.975 | locus YGL173C, strain kem1, hits give low values 1 | locus YGL227W, strain vid30, hits give low values 0.987 | locus YGL240W, strain doc1, hits give low values 1.01 | locus YGL248W, strain PDE1, hits give low values 1.02 | locus YGL253W, strain hxk2, hits give low values 1.02 | locus YGR078C, strain PAC10, hits give low values 1.03 | locus YGR135W, strain pre9, hits give low values 1.04 | locus YGR252W, strain gcn5, hits give low values 1.08 | locus YHR013C, strain ard1, hits give low values 0.943 | locus YHR027C, strain rpn1, hits give low values 0.983 | locus YHR030C, strain SLT2, hits give low values 1.01 and 1.03 | locus YHR079C, strain IRE1 (second series), hits give low values 1.01 | locus YHR079C, strain IRE1, hits give low values 1.03 | locus YHR094C, strain hxt1, hits give low values 1.02 | locus YHR129C, strain ARP1, hits give low values 1.01 | locus YHR142W, strain chs7, hits give low values 0.959 | locus YHR200W, strain rpn10, hits give low values 1.02 | locus YIL066C, strain RNR3, hits give low values 1.01 | locus YIL073C, strain SPO22, hits give low values 1.04 | locus YIL125W, strain kgd1, hits give low values 1.01 | locus YIR030C, strain dcg1, hits give low values 1.04 | locus YJL092W, strain hpr5, hits give low values 0.975 | locus YJL095W, strain BCK1 (second series), hits give low values 0.986 | locus YJL095W, strain BCK1, hits give low values 1.04 and 1.02 | locus YJL115W, strain asf1, hits give low values 0.968 | locus YJL129C, strain trk1, hits give low values 0.993 | locus YJL134W, strain LCB3, hits give low values 1.01 | locus YJL154C, strain vps35, hits give low values 0.975 | locus YJL164C, strain tpk1, hits give low values 0.949 | locus YJL166W, strain qcr8, hits give low values 0.999 | locus YJL168C, strain set2, hits give low values 1.02 | locus YJL187C, strain SWE1 (second series), hits give low values 1.03 | locus YJL187C, strain SWE1, hits give low values 0.986 | locus YJR043C, strain POL32, hits give low values 1.01 | locus YJR066W, strain TOR1, hits give low values 0.976 | locus YKL009W, strain mrt4, hits give low values 1 | locus YKL068W, hits give low values 1.02 | locus YKL085W, strain MDH1 (second series), hits give low values 1.01 | locus YKL085W, strain MDH1, hits give low values 1.01 | locus YKL160W, strain elf1, hits give low values 0.963 | locus YKL190W, strain CNB1, hits give low values 1.01 | locus YKR001C, strain vps1, hits give low values 0.997 | locus YKR026C, strain gcn3, hits give low values 0.991 | locus YKR091W, strain srl3, hits give low values 0.986 | locus YLL001W, strain dnm1, hits give low values 0.978 | locus YLL026W, hits give low values 0.978 | locus YLL041C, strain sdh2, hits give low values 0.976 | locus YLR027C, strain aat2, hits give low values 0.989 | locus YLR039C, strain RIC1, hits give low values 0.999 | locus YLR058C, strain SHM2, hits give low values 1.02 | locus YLR102C, strain apc9, hits give low values 1 | locus YLR113W, strain HOG1, hits give low values 1 | locus YLR221C, strain rsa3, hits give low values 1.03 | locus YLR258W, strain gsy2, hits give low values 0.962 | locus YLR262C, strain YPT6 (second series), hits give low values 0.976 | locus YLR262C, strain YPT6, hits give low values 1.01 | locus YLR268W, strain sec22, hits give low values 1.02 | locus YLR320W, strain mms22, hits give low values 1.05 | locus YLR342W, strain FKS1, hits give low values 0.991 | locus YLR357W, strain rsc2, hits give low values 0.973 | locus YLR370C, strain arc18, hits give low values 0.967 | locus YLR371W, strain rom2, hits give low values 1.02 | locus YLR384C, strain iki3, hits give low values 1 | locus YLR418C, strain cdc73, hits give low values 1.05 | locus YML016C, strain PPZ1, hits give low values 0.996 | locus YML032C, strain rad52, hits give low values 1 | locus YML120C, strain ndi1, hits give low values 0.96 | locus YML124C, strain tub3, hits give low values 1.01 | locus YMR058W, strain fet3, hits give low values 0.996 | locus YMR078C, strain ctf18, hits give low values 1.03 | locus YMR125W, strain sto1, hits give low values 0.948 | locus YMR129W, hits give low values 0.988 | locus YMR205C, strain PFK2, hits give low values 0.959 | locus YMR223W, strain ubp8, hits give low values 1.02 | locus YMR231W, strain pep5, hits give low values 0.994 | locus YMR263W, strain SAP30, hits give low values 1.03 | locus YMR307W, strain GAS1, hits give low values 1.11 | locus YNL067W, strain RPL9B, hits give low values 1.04 | locus YNL071W, strain lat1, hits give low values 0.982 | locus YNL153C, strain GIM3, hits give low values 1.03 | locus YNL183C, strain NPR1, hits give low values 0.964 | locus YNL209W, strain ssb2, hits give low values 0.984 | locus YNL233W, strain BNI4, hits give low values 1.02 | locus YNL248C, strain rpa49, hits give low values 0.918 | locus YNL250W, strain rad50, hits give low values 1.02 | locus YNL271C, strain bni1, hits give low values 1.03 | locus YNL298W, strain CLA4, hits give low values 1.03 | locus YNL307C, strain MCK1, hits give low values 1.02 | locus YNL322C, strain KRE1 (second series), hits give low values 0.982 | locus YNR049C, strain mso1, hits give low values 0.966 | locus YNR052C, strain pop2, hits give low values 1.02 | locus YOL012C, strain htz1 1.53 | locus YOL147C, strain pex11, hits give low values 1.01 | locus YOR001W, strain rrp6, hits give low values 1.01 | locus YOR061W, strain CKA2, hits give low values 1.02 | locus YOR069W, strain VPS5, hits give low values 1.01 | locus YOR070C, strain gyp1, hits give low values 1.02 | locus YOR080W, strain dia2, hits give low values 1 | locus YOR083W, strain WHI5, hits give low values 0.957 | locus YOR106W, strain vam3, hits give low values 0.929 | locus YOR136W, strain idh2, hits give low values 1.01 | locus YOR144C, strain elg1, hits give low values 1.01 | locus YOR184W, strain ser1, hits give low values 1.01 | locus YOR231W, strain MKK1, hits give low values 1 | locus YOR265W, strain rbl2, hits give low values 0.998 | locus YOR270C, strain vph1, hits give low values 1.03 | locus YOR290C, strain snf2, hits give low values 0.906 | locus YOR316C, strain cot1, hits give low values 1.01 | locus YPL051W, strain arl3, hits give low values 1.01 | locus YPL078C, strain atp4, hits give low values 0.945 | locus YPL106C, strain sse1, hits give low values 0.94 | locus YPL240C, strain hsp82, hits give low values 0.995 | locus YPL241C, strain CIN2, hits give low values 1.01 | locus YPL256C, strain CLN2, hits give low values 1.06 | locus YPR119W, strain clb2, hits give low values 1.02 | locus YPR141C, strain kar3, hits give low values 1.02 | locus YPR163C, strain tif3, hits give low values 1.02 | locus YPR167C, strain met16, hits give low values 1.02 | strain wtn01, hits give low values 1.02

— PubChem BioAssay AID1159580 (chemical genetic matrix, 2015)
